Shown are actives, neighbours in structure and some others; about 8.1% of the full set was active somewhere.
MITF inhib: MITF inhibition; AID 2240; TRPM1 promoter luciferase, luminescence, 24 h; 37,000 compounds, 0.28% hits; inhibition, % (concentration not given with the values); in the data active means inhibition above about 85%; inconclusive means no clear call, values can overlap the other calls; inactive means below about 68%;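 further: human melanocyte line stably carrying TRPM1 promoter luciferase reporter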
NOMO-1 viab: STK33 inhibitor candidate reducing NOMO-1 cell viability. NOMO-1 AML viability, CellTiter-Glo luminescence, 72 h. inhibition, % (test concentration not listed). 37,000 compounds, 7.5% hits. AID 2330; in the data active means inhibition above about 80%; inconclusive means no clear call, values can overlap the other calls
Hedgehog inh: Sonic Hedgehog pathway inhibition. Shh-LIGHT2 Gli-luciferase reporter, 30 h. inhibition, % (no concentration beside the values). 22,000 compounds, 2.1% hits. AID 2313;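 active means mean inhibition across valid replicates above about 65%, limit read from the data; inconclusive means mean under the limit, yet half or more replicates past it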;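 further: pathway switched on by Shh-conditioned medium diluted 1 in 25 in low serum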
PD-1 reversal: activators reversing PD-1 mediated T-cell inhibition; activation, % (test concentration not listed); 29,000 tested, under 10 active; AID 2316; primary human CD4 T cells, PD-L1 beads, CellTiter-Glo 96 h; call rule not given here;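 further: 0% = median vehicle wells and 100% = positive control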
Starred values were filed as active, the others as inactive.

For C[C@@H]1CN([C@@H](C)CO)C(=O)Cc2cc(NC(=O)Cc3cn(C)c4ccccc34)ccc2O[C@@H]1CN(C)Cc1ccc(-c2ccccc2)cc1 the results were MITF inhib 22, NOMO-1 viab 40, Hedgehog inh 14 and PD-1 reversal -3.
For Brc1cccc(Nc2ncnc3cc4nc[nH]c4cc23)c1 the results were MITF inhib 15, NOMO-1 viab 27, Hedgehog inh 29 and PD-1 reversal 4.
Screening COc1ccc(-c2c(C#N)c(SCC(=O)Nc3cccc(F)c3)nc3c2CCC3)cc1 returned MITF inhib 16 and NOMO-1 viab 23.
COc1ccc(OC)c(NC(=O)c2ccc(CSc3ncnc4nc[nH]c34)cc2)c1 was read as MITF inhib 33, NOMO-1 viab 42, Hedgehog inh 68* and PD-1 reversal 1.
Cc1noc(C)c1S(=O)(=O)Nc1ccc2c(c1)C(=O)N([C@@H](C)CO)C[C@@H](C)[C@H](CN(C)S(=O)(=O)c1ccc(Cl)cc1)O2 was read as MITF inhib 0, NOMO-1 viab 6 and Hedgehog inh -5.
Cc1ccc(S(=O)(=O)Nc2ccc3c(c2)C(=O)N([C@H](C)CO)C[C@H](C)[C@H](CN(C)S(=O)(=O)c2ccccc2)OCCCC[C@@H](C)O3)cc1 was read as MITF inhib 26, NOMO-1 viab 91*, Hedgehog inh 30 and PD-1 reversal -7.
For C[C@H](CO)N1C[C@H](C)[C@H](CN(C)Cc2ccncc2)Oc2ccc(NC(=O)Nc3ccccc3)cc2C1=O the results were MITF inhib 4, NOMO-1 viab 97*, Hedgehog inh -19 and PD-1 reversal 0.
For COc1ccc(NC(=O)Nc2cccc3c2O[C@@H](CN(C)Cc2ccc(Cl)c(Cl)c2)[C@H](C)CN([C@@H](C)CO)C3=O)cc1 the results were MITF inhib 65, NOMO-1 viab 111*, Hedgehog inh -39 and PD-1 reversal -6.
Screening COc1ccc(S(=O)(=O)Nc2ccc3c(c2)C(=O)N([C@H](C)CO)C[C@@H](C)[C@H](CN(C)Cc2ccc(Oc4ccccc4)cc2)O3)cc1 returned MITF inhib 37, NOMO-1 viab 105*, Hedgehog inh 0 and PD-1 reversal -1.
COc1ccc(CN2C(=O)C(O)(CC(=O)c3c(C)n[nH]c3C)c3ccccc32)cc1OC (stereo unspecified) was read as MITF inhib 0, NOMO-1 viab 29 and PD-1 reversal -1.
`C[C@H]1CN([C@@H](C)CO)C(=O)Cc2cc(NC(=O)CCCCCC(=O)Nc3ccccc3N)ccc2O[C@@H]1CN(C)C(=O)NC1CCCCC1` gave MITF inhib -28, NOMO-1 viab 15 and PD-1 reversal 0.
O=C(CSc1nc(Nc2ccccc2)nc(N2CCOCC2)n1)Nc1ccccc1Cl was read as MITF inhib -67, NOMO-1 viab 13 and PD-1 reversal 1.
Screening Cc1csc(NC(=O)CSc2nc(C34CC5CC(CC(C5)C3)C4)ccc2C#N)n1 returned MITF inhib 63, NOMO-1 viab 105*, Hedgehog inh 75* and PD-1 reversal 1.
`NC(N)=NN=Cc1c(Cl)cccc1Cl` gave MITF inhib 0, NOMO-1 viab 61 and Hedgehog inh 65*.
Screening C[C@@H]1CN([C@@H](C)CO)C(=O)c2cccc(NC(=O)C3CCCCC3)c2O[C@@H]1CN(C)Cc1ccc(Cl)c(Cl)c1 returned MITF inhib 47, NOMO-1 viab 96*, Hedgehog inh 31 and PD-1 reversal -4.
For C[C@H](CO)N1C[C@H](C)[C@H](CN(C)Cc2ccncc2)Oc2ccc(NC(=O)CCC(F)(F)F)cc2C1=O the results were MITF inhib -8, NOMO-1 viab 28, Hedgehog inh -27 and PD-1 reversal 1.
`CC(C)NC(=O)Nc1cccc2c1O[C@H](CN(C)Cc1ccncc1)[C@@H](C)CN([C@H](C)CO)C2=O` gave MITF inhib -4, NOMO-1 viab 35, Hedgehog inh -10 and PD-1 reversal 0.
CN(CC(=O)Nc1ccncc1)S(=O)(=O)c1ccc(Cl)cc1 was read as MITF inhib 13, NOMO-1 viab 2 and PD-1 reversal 2.
For CCOC(=O)CC1=Nn2c(nnc2-c2cccs2)SC1 the results were MITF inhib 1, NOMO-1 viab -3, Hedgehog inh 16 and PD-1 reversal 2.
`CC1CCc2c(sc3ncnc(SCC(=O)NCC4CCCO4)c23)C1` (stereo unspecified) gave MITF inhib -49, NOMO-1 viab 15 and PD-1 reversal -1.
For CC(C)NC(=O)Nc1cccc2c1O[C@@H](CN(C)Cc1ccc(C(=O)Nc3ccccc3N)cc1)[C@@H](C)CN([C@@H](C)CO)C2=O the results were MITF inhib 19, NOMO-1 viab 141* and PD-1 reversal -2.
`NC(=O)C1C2CCC(C2)C1C(=O)c1ccccc1` (stereo unspecified) gave MITF inhib 6, NOMO-1 viab 5, Hedgehog inh -15 and PD-1 reversal 1.
COc1ccc(NC(=O)Nc2cccc3c2O[C@H](CN(C)Cc2ccc(C(=O)Nc4ccccc4N)cc2)[C@H](C)CN([C@@H](C)CO)C3=O)cc1 was read as MITF inhib 9, NOMO-1 viab 127* and PD-1 reversal 0.
For COc1ccccc1/C=C(\C#N)c1ccc(C)cc1 the results were MITF inhib -1, NOMO-1 viab 17, Hedgehog inh -79 and PD-1 reversal -1.
For Cc1cc(C(=O)N(c2ccccc2)C(C)C2CC2)c(Cl)cc1Cl (stereo unspecified) the results were MITF inhib 30, NOMO-1 viab 134*, Hedgehog inh 10 and PD-1 reversal -2.
`CNc1ccccc1C(=O)N1CCc2c([nH]c3ccccc23)C1=O` gave MITF inhib -13, NOMO-1 viab 95* and Hedgehog inh 21.
For COc1ccc(S(=O)(=O)Nc2ccc3c(c2)C(=O)N([C@H](C)CO)C[C@H](C)[C@@H](CN(C)S(=O)(=O)c2cn(C)cn2)O3)cc1 the results were MITF inhib 0, NOMO-1 viab -8 and PD-1 reversal 1.
`COC(=O)c1sc(=S)sc1C(=O)OC` gave MITF inhib -10, NOMO-1 viab 96*, Hedgehog inh 9 and PD-1 reversal -8.

Compound activity from PubChem BioAssay.
